Screening data: PubChem BioAssay, several laboratories
Compounds with a hit are over-represented: about 3.8% of the library has one in this group of screens.
Shn3 inh set2 = reduces Shn3 3'UTR luciferase signal in osteoblasts; Clone20 osteoblast Shn3 3'UTR firefly luciferase, 24 h; inhibition, % at 12.5 µM; 0.52% of 360,000 active;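 active = mean inhibition of at least 75% with every replicate also reaching 75%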;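 also: 0% = median of neutral control wells and 100% = pilot-screen positive control compound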
Jurkat NFkB inh = lowers PMA/ionomycin-induced NF-kB signal in Jurkat cells. PMA/ionomycin-induced NF-kB luciferase reporter, luminescence. inhibition, % at 4 µM. 0.53% of 330,000 active; in the data active = inhibition above about 50%
Mdm2 MdmX PPI = disrupts the human Mdm2-MdmX interaction. 3% of 330,000 active. SaOS-2 split-luciferase Mdm2/MdmX complementation, luminescence. O15151+Q00987. inhibition, % at 8 µM;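 active = inhibition of at least 50% at 8 µM in the primary screen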
Target sequence (O15151 whole entry, looked up): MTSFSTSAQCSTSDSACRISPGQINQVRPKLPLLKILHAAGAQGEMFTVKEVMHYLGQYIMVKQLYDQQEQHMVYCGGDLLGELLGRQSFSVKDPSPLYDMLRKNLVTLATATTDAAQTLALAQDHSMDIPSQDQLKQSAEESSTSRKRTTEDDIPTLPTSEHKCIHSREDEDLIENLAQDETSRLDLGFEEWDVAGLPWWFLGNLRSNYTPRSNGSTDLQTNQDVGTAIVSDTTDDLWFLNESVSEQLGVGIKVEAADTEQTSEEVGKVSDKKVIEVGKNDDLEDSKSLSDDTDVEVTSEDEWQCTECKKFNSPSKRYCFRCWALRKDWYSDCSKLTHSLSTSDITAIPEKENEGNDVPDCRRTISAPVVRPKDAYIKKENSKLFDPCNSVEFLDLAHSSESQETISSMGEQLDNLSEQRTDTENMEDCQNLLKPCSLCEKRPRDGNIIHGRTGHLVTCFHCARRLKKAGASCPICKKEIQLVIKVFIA
Target sequence (Q00987 whole entry, looked up): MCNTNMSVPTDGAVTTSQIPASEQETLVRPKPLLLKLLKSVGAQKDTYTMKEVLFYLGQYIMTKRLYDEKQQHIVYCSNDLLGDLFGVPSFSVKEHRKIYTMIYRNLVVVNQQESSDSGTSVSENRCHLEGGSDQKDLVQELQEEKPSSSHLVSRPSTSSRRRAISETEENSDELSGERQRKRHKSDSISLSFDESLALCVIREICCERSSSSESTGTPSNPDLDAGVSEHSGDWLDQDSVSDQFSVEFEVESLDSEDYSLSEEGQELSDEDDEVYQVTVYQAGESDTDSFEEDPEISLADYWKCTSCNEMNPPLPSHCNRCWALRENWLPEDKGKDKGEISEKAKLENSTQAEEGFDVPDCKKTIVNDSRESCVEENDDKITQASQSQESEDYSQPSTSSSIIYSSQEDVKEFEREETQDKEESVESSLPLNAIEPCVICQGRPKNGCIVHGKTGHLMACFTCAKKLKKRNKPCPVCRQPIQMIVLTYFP
697 NFkB inh = lowers PMA/ionomycin-induced NF-kB signal in 697 B cells. inhibition, % at 4 µM. 697 B-cell NF-kB luciferase reporter, 16 h. 0.33% of 330,000 active; in the data active = inhibition above about 35%
Gli-Sufu antag = blocks Gli-Sufu signaling in a luciferase reporter; 0.74% of 340,000 active; inhibition, % at 5 µM; AID 588413; Sufu-KO-LIGHT fibroblasts, Gli luciferase reporter luminescence;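 active = inhibition above about 55%, limit read from the data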;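 also: 0% = DMSO-treated cells and 100% = wells with medium but no cells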
Jurkat NFkB conf = lowers PMA/ionomycin-induced NF-kB signal in Jurkat cells. shares compounds with Jurkat NFkB inh. Jurkat NF-kB luciferase, 16 h. inhibition, % at 4 µM. 27% of 2,700 active. AID 435020;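 active = inhibition reaching about 45% at 4 µM in either replicate, limit read from the data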;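 also: plate controls were PMA/ionomycin stimulated DMSO wells for no effect and unstimulated DMSO wells for full effect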
An asterisk follows results filed as active; / = no result shown.

SMILES	Shn3 inh set2	Jurkat NFkB inh	Mdm2 MdmX PPI	697 NFkB inh	Gli-Sufu antag	Jurkat NFkB conf
CC1CCN(c2ncnc3c2cnn3-c2ccccc2)CC1	-14	-187	-236	-185	-111	-106
CCN(CC)S(=O)(=O)c1ccc(NC(=O)C2CC(=O)N(c3ccc4c(c3)OCCO4)C2)cc1 (centres undefined)	-1	/	/	/	13	/
CC(C)(CO)NCc1ccccc1OCC(=O)Nc1ccccc1	-47	-25	4	5	3	/
O=C(CNC(=O)C1CCCCC1)OCC(=O)c1cccc(Cl)c1	2	-6	-6	-11	-2	/
CC(=O)c1ccc(Nc2ccc(-c3ccccc3F)nn2)cc1	-61	-161	-222	-182	-167	-121
CN1CCC(N(C)S(=O)(=O)c2ccc(NC(=O)COc3ccc(F)cc3Cl)cc2)CC1	-5	-22	38	1	19	/
CN(NC(=O)c1ccc(Cl)cc1)c1nc(-c2ccccc2)nnc1C(F)(F)F	16	-2	21	3	0	/
N/C(=N\OC(=O)c1ccc(Cl)cc1Cl)c1cccnc1	-104	-119	-169	-129	-79	/
O=C(c1ccco1)N1CCN(C2CN(C3CCCCC3)S(=O)(=O)C2)CC1 (centres undefined)	-7	/	/	/	/	/
COc1cccc(-c2sc3ccc(OC)cc3c2-c2ccc(O)cc2)c1	-6	1	15	-1	16	/
Brc1ccc2c(c1)C(C1=NCCN1)c1ccccc1CS2 (centres undefined)	12	60*	48	1	19	56*
CCCN1CCC(=NNc2ccc(S(=O)(=O)N(CC)CC)cc2[N+](=O)[O-])CC1	16	59*	40	-12	-5	-7
O=C(NCC(c1cccs1)N1CCOCC1)c1cc2ccccc2oc1=O (centres undefined)	-23	5	-24	-21	-8	/
COc1cccc2sc(=NC(=O)CCS(=O)(=O)c3ccc(C)cc3)n(C)c12	-5	-11	26	16	4	/
COc1ccc(Br)cc1/C=N/NC(=O)c1ccco1	-18	-2	18	6	16	/
CCOC(=O)C1=C(C)N=C2SCCC(=O)N2C1c1sccc1C (centres undefined)	4	-18	27	-13	4	/
COc1ccccc1NC1=CC(=O)CC(c2ccccc2)C1 (centres undefined)	-6	52*	29	-29	12	12
O=C(COC(=O)CNC(=O)c1cccc([N+](=O)[O-])c1)NCc1ccco1	-3	4	-16	6	-6	/
CCOc1ccccc1NC(=O)Cn1nnc(C(=O)NCc2ccco2)c1N	/	69*	42	13	26	56*
CSc1ccccc1-c1nnc(-c2ccccc2)o1	/	-159	-104	-173	-71	-85
CCOc1ccccc1CNCCNC(=O)c1nonc1N	-19	9	2	12	-2	/
Cc1ccsc1/C=N/Nc1cccc(C(=O)O)c1	76	56*	-40	9	-236	7
CN(C)c1cc2c3ccccc3n(C)c2cc1N	6	/	/	/	4	/
CCCCc1cc(=O)oc2c(CN(C)C)c(O)ccc12	7	-16	-14	-17	6	/
N#CCC(CNc1ncc(C(F)(F)F)cc1Cl)OC(=O)c1ccc(Cl)cc1Cl (centres undefined)	-16	70*	-11	-5	10	11
SMILES	Shn3 inh set2	Jurkat NFkB inh	Mdm2 MdmX PPI	697 NFkB inh	Gli-Sufu antag	Jurkat NFkB conf
COc1ccc(CCNC(=O)c2cccc(S(=O)(=O)N3CCOCC3)c2)cc1OC	-69	-9	19	3	-2	/
CC(Oc1cccc(Cl)c1)C(=O)Nc1cc(Cl)ccc1N1CCOCC1 (centres undefined)	23	-1	8	-26	14	/
O=[N+]([O-])c1cccnc1N/N=C/c1ccccc1O	75	-16	47	-120	28	/
Clc1ccc2nc3c4ccccc4cnn3c2c1	-69	-160	-199	-174	-42	-121
N#C/C(=N\Nc1ccc(Cl)cc1)C(=N)N1CCCCC1	-55	-200	-125	-228	-97	-103
CN(C)S(=O)(=O)c1ccc2nc(NC(=O)c3cccnc3)sc2c1	-49	-11	0	-61	-50	/
O=C(Nc1ccc(N2CCCC2)c(Cl)c1)c1ccco1	-14	-165	-128	-198	-83	-25
Clc1ccc(-c2cc(-c3ccccc3)on2)cc1	-139	-173	-183	-210	-98	-92
COc1ccc(N(CC(=O)N2CCN(C)CC2)S(=O)(=O)c2cc(C)ccc2OC)cc1Cl	20	3	16	-3	8	/
CCOc1ccc(/C=C/C(=O)c2ccccc2)cc1OC	-66	-31	10	-2	-1	/
Oc1ccc(-c2csc(Nc3ncccn3)n2)cc1	-72	-159	-182	-208	-36	-59
CN(C)CCCNc1cc(O)c2ncccc2c1	-5	56*	20	17	18	25
COc1cc(/C=N/NC(=O)c2c(-c3ccccc3)noc2C)ccc1O	-7	-3	12	8	-4	/
Cc1cc2c(=O)n(Cc3ccco3)c(SCC(=O)NCc3ccco3)nc2s1	49	6	16	-3	3	/
C[C@H]1COC(=O)[C@H](CC(=O)OC(C)(C)C)C/C=C\C[C@@H](CC(=O)N[C@@H](CO)Cc2ccccc2)C(=O)N1	8	5	25	9	16	/
Cn1cc(C(=O)N/N=C/c2ccc([N+](=O)[O-])cc2)c2ccccc21	-3	-17	-24	-26	-7	/
COC(=O)[C@@H]1C[C@@]2(O)[C@@H](O)[C@@H](O)[C@@H](O)C[C@H]2N1CC1CCCCC1	5	17	7	25	-10	/
CCOCCCNC(=O)c1cc2c(=O)n3cccc(C)c3nc2n1C	-2	58*	44	-12	0	44
Oc1c(-c2cc(-c3ccco3)[nH]n2)ccc2ccccc12	-65	-156	-157	-147	-90	-73
Cc1ccc(-c2ccc([C@H]3[C@@H]4C=CCC[C@@]4(C)C(=O)N3Cc3ccccc3)c(F)c2)cc1	31	14	39	18	-2	/
C[C@H](CO)N1C[C@H](C)[C@@H](CN(C)Cc2ccc(C(=O)O)cc2)OCc2cnnn2CCCC1=O	3	/	/	/	/	/
O=C(Nc1nc2ccccc2c(=O)s1)c1ccco1	20	64*	-4	31	3	21
CN[C@H](C)C(=O)NC[C@H]1O[C@@H](n2cnc3c(N)ncnc32)[C@H](O)[C@@H]1O	-9	/	15	-10	-7	/
COc1ccc2oc(=N)c(C(=O)Nc3ccccc3Cl)cc2c1	-125	-160	-91	-196	-94	-92
CC1=C(C(=O)N(C)C)CC(CC(=O)NCc2ccco2)C(=O)N1Cc1ccccc1 (centres undefined)	-8	/	/	/	/	/
SMILES	Shn3 inh set2	Jurkat NFkB inh	Mdm2 MdmX PPI	697 NFkB inh	Gli-Sufu antag	Jurkat NFkB conf
COc1ccc([C@@H]2CC(=O)c3c(O)cc(O)cc3O2)cc1O	-55	-5	2	6	-1	/
CN(c1ccccc1)S(=O)(=O)c1cccc(NC(=O)c2ccc(Cl)c([N+](=O)[O-])c2)c1	73	63*	24	-5	6	10
O=C(O)COc1ccccc1C(Nc1cccnc1)c1cc(Cl)c2cccnc2c1O (centres undefined)	6	9	-15	16	-6	/
Cc1cc(C)n(-c2nc(Nc3ccccc3)nc(-n3nc(C)cc3C)n2)n1	15	-8	13	7	6	/
Cc1cccc(C(=O)Nc2sc3c(c2C#N)CCCCC3)c1	-18	-169	-83	-195	3	-126
CNc1ncnc(Sc2ccc(Cl)cc2)c1[N+](=O)[O-]	-10	5	15	14	2	/
COc1ccccc1C/C(N)=N/OC(=O)c1ccc(C)c([N+](=O)[O-])c1	-11	2	2	9	-6	/
